Data from PubChem BioAssay (NCI).
The panel holds about 83,000 compounds, 20% with a hit somewhere; the sample as a whole holds those more often.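 Note: values are percent growth. 100 is the growth of untreated cells, values between 100 and 0 indicate rising inhibition; between -100 and 0 indicates cell death.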 Unmarked numbers belong to inactive results. Activity calls are given as the source filed them. How the source made its calls: active means growth percent below 10; inactive means the rest.

What was measured:
Assay in all cases: NCI-60 one-dose screen, 48 h (100 = growth as untreated, 0 = no growth, -100 = all killed)
Details in all cases: 10 µM
NCI-H23 lung = system: NCI-H23 lung
NCI-H226 lung = system: NCI-H226 lung
NCI-H322M lung = system: NCI-H322M lung
HOP-62 NSCLC = system: HOP-62 NSCLC
NCI-H460 lung = system: NCI-H460 lung
NCI-H522 lung = system: NCI-H522 lung
A549/ATCC NSCLC = system: A549/ATCC NSCLC
786-0 renal = system: 786-0 renal
COLO 205 colon = system: COLO 205 colon
DU-145 prostate = system: DU-145 prostate
K-562 leukemia = system: K-562 leukemia
MALME-3M melanoma = system: MALME-3M melanoma
MDA-MB-231 breast = system: MDA-MB-231 breast
SF-268 CNS = system: SF-268 CNS
SF-295 CNS = system: SF-295 CNS
SF-539 CNS = system: SF-539 CNS
UACC-257 melanoma = system: UACC-257 melanoma
M14 melanoma = system: M14 melanoma
HCT-15 colon = system: HCT-15 colon
RXF 393 renal = system: RXF 393 renal

| SMILES | growth (NCI-H23 lung) | growth (NCI-H226 lung) | growth (NCI-H322M lung) [%] | growth (HOP-62 NSCLC) | growth (NCI-H460 lung) | growth (NCI-H522 lung) | growth (A549/ATCC NSCLC) | growth (786-0 renal) | growth (COLO 205 colon) | growth (DU-145 prostate) | growth (K-562 leukemia) | growth (MALME-3M melanoma) | growth (MDA-MB-231 breast) | growth (SF-268 CNS) | growth (SF-295 CNS) | growth (SF-539 CNS) | growth (UACC-257 melanoma) | growth (M14 melanoma) | growth (HCT-15 colon) | growth (RXF 393 renal) [%] |
| --- | --- | --- | --- | --- | --- | --- | --- | --- | --- | --- | --- | --- | --- | --- | --- | --- | --- | --- | --- | --- |
| CCCN(CCC)CCC(O)c1cc2c(c3ccccc13)CCCC2 (stereo not drawn) | 79.8% | 81.1% | 99.1 | 79.4% | 98.9% | 74.2% | 92.3% | 84.3% | 77% | 106% | 82.5% | 95% | 79.1% | 83.3% | 85.4% | 85.4% | 95.8% | 91.9% | 81.4% | – |
| O=C(C[n+]1ccccc1)c1ccc2ccccc2c1 | 88.1% | 96.4% | 95.2 | 89.1% | 104% | 103% | 96.7% | 87.6% | 102% | 87.9% | 86.6% | 92.4% | 95.2% | 103% | 88.2% | 97.3% | 92.6% | 94% | 109% | – |
| CCN(CC)CCNc1ccc(CO)c2oc3cc(Cl)ccc3c(=O)c12 | 87.2% | 95.7% | 97.4 | 88.4% | 88.2% | 77.9% | 90.4% | 76% | 68.4% | 108% | 81.8% | 112% | 83.7% | – | 97.9% | 88.8% | -0.905% (active) | 60.3% | 81% | 73.3 |
| COc1cc(/C(=C2/O[C@@H]([C@H]3COC(C)(C)O3)[C@H]3OC(C)(C)O[C@@H]23)c2ccc3ccccc3c2)cc(OC)c1OC | 46.2% | 66.9% | 55.1 | 48% | 43.4% | 8.05% (active) | -9.4% (active) | -1.42% (active) | 66.9% | 2.86% (active) | 28.1% | -25.4% (active) | 13.6% | -16.9% (active) | 46.6% | 26.4% | 45.9% | 62.8% | 59.7% | – |
| COc1ccc(-c2nc3ccccn3c2-c2nnc(-c3cc(OC)c(OC)c(OC)c3)o2)cc1 | 72.5% | 60.3% | 57.3 | 37.1% | 21.6% | 44.8% | 60.9% | 60.3% | 53.3% | 66.4% | 102% | 51.5% | 46.9% | – | 64.9% | 52.8% | 84.2% | 75.7% | 71.6% | 74.3 |
| O=C(CC(c1ccccc1)N1CCOCC1)c1ccccc1 (stereo not drawn) | 83.3% | 90.8% | 96.9 | 88.2% | 106% | 88.5% | 97.4% | 80.9% | 116% | 80.3% | 27.9% | 87.6% | 98.6% | 91.8% | 94.9% | 97.5% | 80.5% | 95.8% | 92.2% | – |
| CCCCN(CCCC)CCCCCCCCC(O)c1cc2ccccc2c2ccccc12 (stereo not drawn) | 40.8% | 80.2% | 84.5 | 76.7% | 54.2% | 39.1% | 56.8% | 67.3% | 44.1% | 69.7% | 22.6% | 76.8% | 56.2% | 65.9% | 77.5% | 74.6% | 91.4% | 45.7% | 34.6% | – |
| CCCCCCCCN(CCCCCCCC)CCCCCCCCCN1CCCc2cc(OC)ccc21 | 63.4% | 89.7% | 95.5 | 85% | 102% | 79.4% | 97.2% | 98.3% | 87.8% | 105% | 80.4% | 104% | 89.9% | 99.9% | 88.5% | 104% | 106% | 93.8% | 89.3% | – |
| CCN(CCCCCCCCCCN1CC(=O)N(CCCCCCCCCCN(CC)Cc2ccccc2OC)CC1=O)Cc1ccccc1OC | -26.1% (active) | -2.55% (active) | 18.4 | -71.6% (active) | -93.3% (active) | -74% (active) | -48.8% (active) | -72.5% (active) | -91.6% (active) | -52.9% (active) | -58.2% (active) | -83.6% (active) | -66.3% (active) | 4.39% (active) | -76.7% (active) | -93.2% (active) | -86.9% (active) | -90.2% (active) | -17% (active) | – |
| Cc1cccc(Cl)c1NC(=O)c1ccc2nc(NC(=O)NC3CCN(C)CC3)sc2c1 | 82.3% | 121% | 95.5 | 63.1% | 114% | 83.5% | 91.5% | 91.2% | 37.4% | 103% | 7.86% (active) | 60.8% | 96.7% | 86% | 83.5% | 44.3% | 84.7% | 104% | 101% | – |
| COc1cc(-c2nc(-c3nnc(-c4ccc(F)c(Cl)c4)o3)c3ccccn23)cc(OC)c1OC | 70.1% | 15.3% | 54.5 | -65.6% (active) | 7.43% (active) | 5.92% (active) | 23.7% | 45.5% | 43.7% | 41% | 52.6% | 13.4% | 57.3% | – | 37.3% | 37% | 40.3% | 70% | 55.4% | 40.4 |
| COc1cc(-c2nc(-c3nnc(-c4ccccc4Cl)o3)c3ccccn23)cc(OC)c1OC | 91.1% | 84% | 88.3 | 87.2% | 95.4% | 78.4% | 72% | 105% | 85.4% | 98.5% | 65.8% | 119% | 90.7% | – | 77.9% | 88.3% | 91.4% | 112% | 73.3% | 90.8 |
| COc1ccc(NC(=O)Cc2nc3nc4sc(C)c(C)c4c(=O)n3[nH]2)cc1 | 101% | 86.7% | 94.5 | 107% | 110% | 90.3% | 91.2% | 104% | 118% | 110% | 109% | 89.2% | 108% | 109% | 91.3% | 103% | 101% | 103% | 99.7% | – |
| O=C(Cc1csc2nc(-c3ccc(Cl)cc3)cn12)N/N=C/c1ccccc1O | 59.5% | 56.2% | 51.4 | 40.3% | 18.5% | 49.2% | 36.9% | 32.9% | 16.5% | -8.65% (active) | 41% | 74.5% | 35.5% | 37.9% | 37.6% | 67.3% | 46.5% | 47.1% | 17.2% | – |
| CCN(CC)CCCC(C)Nc1ccc2ccc(Cl)cc2n1 (stereo not drawn) | 98.5% | 93.1% | 102 | 86.9% | 102% | 92% | 98.3% | 93.8% | 95.7% | 114% | 95.6% | 115% | 90.3% | 96.8% | 95.3% | 101% | – | 103% | 102% | – |
| O=C(CC(C(=O)c1ccccc1)N1CCOCC1)c1ccccc1 (stereo not drawn) | 97.4% | 90.3% | 109 | 106% | 102% | 74.7% | 91.9% | 98.8% | 58.5% | 101% | 40.5% | 101% | 92.7% | 97.6% | 92.9% | 96.7% | 93.8% | 101% | 85% | – |
